Compounds with a hit are over-represented: about 2.7% of the library has one in this group of screens.
KDM5B inhibitor – blocks human KDM5B histone demethylase activity; Q9UGL1; KDM5B demethylase, FDH-coupled NADH fluorescence (FDH is formaldehyde dehydrogenase); Potency, µM (doses to about 57.7 µM), hits mostly inhibitors; hit rate 2.6% among 220,000; note: potency is the fitted concentration of half-maximal effect; 0% is about no effect; nearly all actives have a fitted effect of over 70% in size
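Coupled FDH/NAD⁺ fluorescence readout. KDM5BΔAP 200 nM final; compound titration, 10 min RT preincubation; substrate mix 12.5 µM H3K4me3, 25 µM 2-OG, 50 µM Fe(II), 100 µM ascorbate, 0.25 mM NAD⁺, 0.25 U/mL FDH; ΔRFU over 30 min.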
IP6K1 inh – blocks human inositol hexakisphosphate kinase 1 | IP6K1 kinase, ADP-Glo luminescence, 2 h; stronger effect = lower value | activity change, % (series mostly up to about 58 µM) | hit rate 0.81% among 140,000 | AID 1645851; in the data active = activity change below about -25%; note: % is set by controls: 0 for no effect and ±100 for the full control effect
Target sequence (Q92551 whole entry, looked up): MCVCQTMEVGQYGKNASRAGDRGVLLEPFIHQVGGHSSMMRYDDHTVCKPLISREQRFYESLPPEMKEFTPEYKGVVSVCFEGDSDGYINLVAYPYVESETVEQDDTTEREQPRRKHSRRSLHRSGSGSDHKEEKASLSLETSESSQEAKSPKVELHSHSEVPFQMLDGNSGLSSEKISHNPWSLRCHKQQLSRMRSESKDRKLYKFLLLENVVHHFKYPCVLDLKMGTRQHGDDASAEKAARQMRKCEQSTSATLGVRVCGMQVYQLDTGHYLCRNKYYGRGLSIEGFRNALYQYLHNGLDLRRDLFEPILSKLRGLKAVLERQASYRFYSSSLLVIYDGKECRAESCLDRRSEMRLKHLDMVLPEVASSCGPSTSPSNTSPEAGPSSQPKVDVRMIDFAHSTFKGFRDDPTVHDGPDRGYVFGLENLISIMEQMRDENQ
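ADP-Glo luminescence measures ADP made by human IP6K1 during a 2 h RT reaction with ATP/IP6 (mix at 1.3 mM/130 uM); top library doses 57.5 and 19.1 uM final.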
IP6K1 inh cnf – human IP6K1 inhibition, confirmatory. shares compounds with IP6K1 inh. recombinant IP6K1 kinase, ADP-Glo luminescence, 2 h. Potency, µM (titrated, usually from 49 µM), for inactives: at the highest dose activity change, negative = inhibition, usual class: inhibitors. hit rate 13% among 1,200. AID 1645852; note: potency is the fitted concentration of half-maximal effect; % is set by controls: 0 for no effect and ±100 for the full control effect; nearly all actives have a fitted effect of over 65% in size
* hit, by the source's call; i = inactive; ? = inconclusive; / = no result given; [ ] = remark or other dose. Unless noted, calls come from the whole dose curve; as a rule, active = well fitted inhibition curve with a large enough effect; inconclusive = small, poorly fitted or top-dose-only effect; inactive = no such curve, though single readings can be large or run the other way.

SMILES	KDM5B inhibitor	IP6K1 inh	IP6K1 inh cnf
O=C(NC1CCN(c2cc(-c3ccc(F)cc3)[nH]n2)CC1)c1c[nH]c2ccccc12	i	23	/
CCNC(=O)N1CCc2c(sc3ncnc(N(C)C)c23)C1	i	-2	/
Cc1cnc(Nc2ccc(CN3CCOCC3)cc2)nc1Nc1cccc(S(=O)(=O)NC(C)(C)C)c1	/	-16	-2%
O=C(NCCc1ccc(F)cc1)C(=O)NCC(c1cccs1)S(=O)(=O)c1ccccc1 (stereo not given)	i	-30*	-3%
CN(C)c1ccc(C(=O)N2CCCC(n3cc(-c4nc(-c5ccccc5)no4)nn3)C2)cc1 (stereo not given)	?	21	/
CCOC(=O)c1cccc(NC(=O)N2Cc3ccccc3Oc3ncccc32)c1	?	-33*	-21%
CCCc1noc(-c2cccn3c(CNC(=O)c4ccc(OCC)cc4)nnc23)n1	i	-1	/
CCCCN(CC)C(=O)C1CCC(CNS(=O)(=O)c2cccc3nsnc23)CC1 (stereo not given)	i	-30*	-4%
COCCNC(=O)CCCN1C(=O)COc2ccc(C(=O)COc3cc(C)cc(C)c3)cc21	?	4	/
CN(C)C(=O)CCC[C@@H]1[C@H]2CCCN3CCC[C@@H](CN1C)[C@@H]23	i	6	/
Cc1cc(C)c(CNC(=O)c2nc(-c3ccc(CO)cc3)cc3c2ccn3C(C)C)c(=O)[nH]1	i	-6	/
CCOC(=O)c1csc(Nc2ccc(Cl)cc2)n1	/	-27*	?
O=C(/C=C/c1ccncc1)N1CCN(Cc2cccc(C(F)(F)F)c2)CC1	i	/	/
CC(C)c1cc(C(C)C)c(CC(=O)NS(=O)(=O)Oc2c(C(C)C)cccc2C(C)C)c(C(C)C)c1	/	-32*	?
O=C1CC(c2ccccc2)Cc2[nH]c(=O)c(C(=O)Nc3cccc(F)c3)cc21 (stereo not given)	?	-93*	0%
CCC(C)NC(=O)c1cc(-c2cccc(F)c2)nc2c1cnn2C (stereo not given)	/	13	/
C[C@H](C(=O)N1CCCC1)[C@@H]1CC[C@@]2(C)Cc3sc(-c4ccsc4)nc3[C@@H](C)[C@@H]2[C@H]1O	?	0	/
CN(C)CC(=O)Nc1ccc(OC2CCN(C)CC2)nc1	i	4	/
COc1ccc(F)cc1-c1ccc(CN2CCC(N[S+](=O)([O-])CCC(F)(F)F)C2)cc1 (stereo not given)	/	24	/
C[C@@H](NC(=O)c1ccc(Cl)cc1)c1c(-c2ccc(F)cc2)noc1C(=O)O	?	-23	/
Cc1cc(-n2c(C)nc3ccccc3c2=O)ccc1NC(=O)c1ccc(C)c([N+](=O)[O-])c1	i	-25*	4%
CN(C)c1ccc(C(=C2C=CC(=[N+](C)C)C=C2)c2ccccc2)cc1	/	-42*	15µM*
COc1ccc(NC(=O)N2CCC(N(C)S(C)(=O)=O)CC2)cc1	i	/	/
COc1ccccc1CNC(=O)[C@H]1CCC[C@H]1NC(=O)c1ccncc1	i	17	/
Cn1cc(CN2CCN3CCCC3C2)c(-c2ccc(C3CCCCC3)cc2)n1 (stereo not given)	?	34	/
SMILES	KDM5B inhibitor	IP6K1 inh	IP6K1 inh cnf
c1ccc(-c2ccnc(NCCOc3cccc4cccnc34)n2)nc1	20µM*	-31*	-14%
CC(C)C(=O)N1c2ncnn2C2(CCCCC2)[C@@H]2CCCC[C@@H]21	?	-30*	-17%
Cc1ccccc1CNC(=O)Cc1nn(C)c(=O)c2ccccc12	i	/	/
Cc1ccc(C(=O)N2CCC(N3C(=O)C4(CCCCC4)C3c3ccncc3)CC2)cc1 (stereo not given)	/	-15	/
CC(C)CN(C)C(=O)/C=C/c1ccc(-c2ccccc2)s1	i	/	/
O=C(Nc1noc2ccccc12)c1ccc(F)cc1	i	-48*	?
Nc1nc(N)c(S(=O)(=O)c2ccccc2)c(Nc2ccc(Br)cc2)n1	i	-36*	?
COCCNc1ncc(-c2ccnc(C)c2)c2c1OCC2	?	-11	/
O=C(Cc1ccccc1)N1CCC(Oc2cnc3c(ccn3-c3cncnc3)c2)CC1	i	-1	/
CCC(C)(C)NC(=O)/C(=C/c1ccccc1)c1ccccc1	i	/	/
CCOC(=O)c1cc2c(=O)n3ccccc3nc2n(Cc2ccco2)c1=NC(=O)c1cccc(C)c1	?	-36*	?
Cc1ccc(-c2ccc(O)cc2)cc1	i	/	/
Brc1ccc(-c2noc(CC(c3ccccc3)c3ccccc3)n2)cc1	i	/	/
Fc1ccccc1-c1noc(N2CCOCC2)n1	i	-1	/
COc1ccc(C(=O)N2C[C@@H]3C[C@H](C2)c2ccc(NS(=O)(=O)c4cccc(C(F)(F)F)c4)c(=O)n2C3)cc1	i	3	/
CC1(CCCCN2CCOCC2)COc2ccc(C(=O)Nc3ccccc3)cc2N1 (stereo not given)	?	6	/
NNc1c(Cl)cc(Cl)cc1Cl	i	/	/
O=C(c1cc2cn(C3CC3)cc2s1)N1CCc2ccccc2C1	?	1	/
CCOc1nccn2c(-c3ccc(CNc4ccc(OC)nc4)cc3)cnc12	?	-36*	?
COc1ccc(-c2nc(CSCC(=O)N3CCN(c4cccc(C)c4C)CC3)c(C)o2)cc1OC	?	-26*	-8%
Cc1cccc(OCC(=O)NCc2nnc3ccc(-c4ccccc4)nn23)c1	i	-7	/
CN(C)c1ccc(CC(=O)N2CC[C@@](C)(O)[C@@H](O)C2)cc1	i	14	/
CC(=O)Nc1ccc(NC(=O)c2nc3ccccc3nc2N2CCCCC2)cc1	i	/	/
Cc1cn2nc(C(=O)NCCc3ccccc3)cc2c(N2CCSCC2)n1	?	9	/
FC(F)(F)c1ccccc1CNCc1ccco1	i	/	/
SMILES	KDM5B inhibitor	IP6K1 inh	IP6K1 inh cnf
Cc1ccc(-n2[nH]c(C)c(N=Nc3cccc(-c4cccc(C(=O)O)c4)c3O)c2=O)cc1C	/	-91*	?
O=C(CSc1nc(=O)n(Cc2ccncc2)c2c1CCC2)Nc1cccc(Cl)c1	i	/	/
Cc1cccc(CN2CCc3nc(N4CCN(c5ccccn5)CC4)ncc3C2)c1	?	-27*	?
Cn1ncc2c(C(=O)NC3CCCc4ccccc43)cc(-c3ccccc3C(F)(F)F)nc21 (stereo not given)	/	9	/
O=C(c1ccc(F)cc1)N1Cc2[nH]cnc2C[C@H]1c1nc(-c2ccc(Cl)cc2)no1	i	-39*	?
CCn1nc(C(=O)OC(C(=O)NC(N)=O)C(C)C)c2ccccc2c1=O (stereo not given)	i	/	/
CCOc1ccc(C2Cn3nnc(-c4nc(-c5ccsc5)no4)c3CO2)cc1 (stereo not given)	25µM*	-27*	-14%
CCC(=O)N1CCc2cc(Br)cc(S(=O)(=O)CCC(=O)N3CCN(c4ccc(OC)cc4)CC3)c21	i	-8	/
Cc1nc2ccccc2n1CCC(=O)N1C[C@@H](C)[C@](O)(C(C)C)C1	i	-37*	-9%
COc1ccc(-c2ocnc2C(=O)Nc2cccc(Cl)c2C)cc1	i	/	/

Bioassay records from PubChem BioAssay.
